# The supplement of paper PMC13392028
# In all, about 4,100 sequences were measured (“RBNS R-value (6-mer enrichment in protein-bound RNA vs input library)”: median about 0.96, highest 2% from about 2.4 on). This is one part of a sample in which the highest values are shown more often than they occur.
# Tested on: PyIESI-1 RRM domain (Plasmodium yoelii PY17X_0911200 aa 795-956, GST fusion)
# Assay: RBNS R-value (6-mer enrichment in protein-bound RNA vs input library) (ratio); higher = stronger binding preference; the methods of the paper give 50 / 100 / 500 nM protein instead
# Description: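 RNA Bind-n-Seq: recombinant GST-tagged IESI-1 RRM domain was incubated at room temperature with a random 40-nt in vitro transcribed RNA library at 250, 500 or 1000 nM protein. Bound RNA was pulled down on glutathione beads and sequenced. R-value is the enrichment of each 6-mer in the bound RNA relative to the input library. Each 6-mer sits inside the random 40-mer context, not as an isolated oligo. Values are replicate 1 only.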
Sequence,RBNS R-value (protein concentration: 250 nM),RBNS R-value (protein concentration: 500 nM),RBNS R-value (protein concentration: 1000 nM)
CGCAAG,0.91,0.907,0.917
CAUGGC,1.06,1.08,1.1
UGCCUC,1.11,1.13,1.19
GGGCUU,1.01,1.02,1.01
ACUGCG,1.12,1.13,1.13
CCUGAC,1.32,1.33,1.34
GCUGAG,1.21,1.18,1.15
AAUUUG,1.6,1.54,1.6
CAUGCU,0.844,0.875,0.883
UCCCAA,0.972,0.967,0.987
CAGAUG,1.85,1.83,1.93
UUGUUA,0.717,0.765,0.738
GAUGAU,6.07,5.52,5.59
AAACAA,0.781,0.765,0.773
UGAUCC,2.58,2.6,2.82
GCGCAG,1.01,1.03,1.03
ACUGAG,1.18,1.19,1.13
CAUGCC,0.921,0.929,0.99
GCUGAU,3.92,3.7,3.79
AAAUGA,2.48,2.3,2.4
GGGUGU,0.909,0.99,0.941
AUCUAA,0.647,0.67,0.637
GAUAUU,1.57,1.65,1.77
CUGAUA,3.66,3.59,3.88
AAUUCC,1.12,1.09,1.12

Sequence,RBNS R-value (protein concentration: 250 nM),RBNS R-value (protein concentration: 500 nM),RBNS R-value (protein concentration: 1000 nM)
AAUUCG,1.08,1.08,1.08
CGGGUA,0.923,0.929,0.9
CGCUUA,0.602,0.629,0.617
CGAUUG,2.25,2.18,2.2
UAUCAG,0.589,0.619,0.59
GAGGCA,1.07,1.06,1.04
CGGAGC,1.02,1.01,1
UUGGUC,0.872,0.953,0.884
GUGAAG,0.939,0.946,0.891
UCGGAA,0.911,0.907,0.87
UAUACC,0.57,0.601,0.592
AUUGAG,1.23,1.24,1.21
CGAUCU,1.15,1.15,1.19
CGAAUG,1.41,1.37,1.35
AAAGCA,0.883,0.885,0.861
CGAUUU,2.59,2.56,2.71
UGCUCA,0.956,0.977,1
AUGAUU,7.34,6.63,6.94
AGAUUU,1.72,1.72,1.83
AAUGGU,0.878,0.894,0.881
CAGAUA,0.96,0.988,1.02
UUGAUG,7.94,6.95,6.96
CUGAUU,6.33,5.69,5.82
CAUUAA,0.41,0.435,0.403
AGUGAA,0.884,0.89,0.844

Sequence,RBNS R-value (protein concentration: 250 nM),RBNS R-value (protein concentration: 500 nM),RBNS R-value (protein concentration: 1000 nM)
CGAUAC,1.26,1.34,1.39
AGAUCU,0.946,0.924,0.93
CCUGAU,4.76,4.47,4.65
CAUUUG,1.31,1.35,1.38
GGUGAA,1,1.02,0.954
CUGACC,1.23,1.22,1.27
CGAUGU,2.03,2.04,2.13
GAUUCG,2.64,2.49,2.51
AUUUGG,1.56,1.52,1.53
AAUGAG,1.03,1.07,1.04
UUUUGU,0.927,0.945,0.932
AAUUCU,1.06,1.05,1.06
UUAUGA,1.76,1.72,1.81
UAAUGA,1.69,1.65,1.71
CCGGUG,1.11,1.14,1.12
GAUCUA,1.19,1.23,1.27
GACUCG,1.11,1.13,1.07
CGAUGA,3.48,3.36,3.47
AAUGAC,1.19,1.23,1.25
GAAAGG,1.1,1.08,1.01
GAGGAG,1.12,1.09,1.02
UGAUGU,7,6.29,6.39
AAUGUU,0.8,0.836,0.819
UGAUAU,3.72,3.77,4.19
AAUCAC,0.701,0.714,0.718

Sequence,RBNS R-value (protein concentration: 250 nM),RBNS R-value (protein concentration: 500 nM),RBNS R-value (protein concentration: 1000 nM)
UUGAGU,1.03,1.07,1.03
UGAUCA,2.37,2.38,2.64
AUAUGA,1.78,1.74,1.84
GUAAGU,0.66,0.682,0.638
AGGAUC,0.785,0.788,0.757
AGAUAG,1.08,1.1,1.11
GAUGAC,3.66,3.41,3.46
GAUUCU,2.89,2.77,2.85
GGAUAG,0.94,0.954,0.908
UUUGAU,6.28,5.82,6.05
CAUGUC,0.705,0.722,0.733
ACCCAG,1.32,1.27,1.32
CGUGAU,3.46,3.26,3.39
GUGGCG,0.953,0.954,0.937
GUGAAU,0.995,1,0.944
AGUCAG,0.665,0.689,0.664
UGGAUC,0.876,0.876,0.852
UACUUC,0.69,0.719,0.702
CCGGUC,0.872,0.923,0.916
UAGGAG,0.934,0.936,0.887
AGUGAC,1.01,1.04,1.02
GAUUGA,3.24,3.03,3.05
GAUUUA,2.58,2.52,2.7
UCUGAU,4.51,4.2,4.42
UAGUGG,0.775,0.827,0.76

Sequence,RBNS R-value (protein concentration: 250 nM),RBNS R-value (protein concentration: 500 nM),RBNS R-value (protein concentration: 1000 nM)
UAUUGA,1.66,1.61,1.65
GAUAUA,1.32,1.36,1.53
AUAGUC,0.632,0.65,0.627
GAUGUU,2.92,2.8,2.87
UCGAUG,2.22,2.24,2.37
GUUUGG,0.834,0.866,0.813
GGUUCG,0.887,0.904,0.88
CAUGCA,0.757,0.762,0.774
ACGCUG,1.14,1.13,1.13
ACGAUA,1.21,1.3,1.37
GGAGUU,0.958,0.98,0.948
GAUCGG,0.955,0.963,0.942
AUGAAU,1.41,1.35,1.36
GGGCAC,1.06,1.04,1.06
GACAAC,1.09,1.07,1.07
ACGAUG,2.5,2.46,2.59
AAUUUU,1.02,1.02,1.06
UGUGAG,1.11,1.1,1.05
AGAUAU,0.962,0.983,1
GCGAUG,2.65,2.56,2.65
GUACUA,0.638,0.638,0.595
GAAUGA,2.5,2.31,2.3
